Screening results from PubChem BioAssay.
In the library only some 1.3% were active in any assay of this set; here they are far more common.
m-calpain inh = calpain II (pig) inhibition. purified calpain II, fluorogenic peptide substrate, 30 min. inhibition, % at 16 µM. 220,000 compounds, 0.37% hits;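 active means inhibition above about 50%, limit read from the data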
PERK inhibitor = human PERK inhibition, primary cell-based screen; Q9NZJ5; CHO PERK-DD fusion, SEAP luminescence translation reporter; inhibition, % at 5.6 µM; 220,000 compounds, 0.17% hits; AID 1416;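 active means inhibition above the mean inhibition of all tested compounds plus 3 SD, set separately per screening campaign, cut at about 2.9% in these data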;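 further: PERK kinase domain activated by AP20187 dimerizer at 100 nM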
S1P4 antag = antagonists of human S1P4 receptor; inhibition, % at 4.98 µM; 220,000 compounds, 0.26% hits; S1P4-expressing cells, antagonist mode, reporter read-out; AID 1510; O95977; in the data active means inhibition above about 29%
Target sequence (O95977 whole entry, looked up): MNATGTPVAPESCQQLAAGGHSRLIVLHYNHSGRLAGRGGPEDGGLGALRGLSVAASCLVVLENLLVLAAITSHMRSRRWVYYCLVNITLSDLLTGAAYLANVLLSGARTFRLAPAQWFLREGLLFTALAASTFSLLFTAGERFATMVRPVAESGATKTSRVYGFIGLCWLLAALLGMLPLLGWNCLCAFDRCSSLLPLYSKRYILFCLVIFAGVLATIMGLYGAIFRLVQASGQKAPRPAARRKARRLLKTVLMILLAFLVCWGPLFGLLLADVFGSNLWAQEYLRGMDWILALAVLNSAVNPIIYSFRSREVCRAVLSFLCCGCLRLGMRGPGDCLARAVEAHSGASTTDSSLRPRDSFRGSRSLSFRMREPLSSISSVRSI
S1P3 antag = antagonists of human S1P3 receptor; AID 485; Q99500; inhibition, % at 4.98 µM; 170,000 compounds, 0.27% hits; CHO S1P3 NFAT-BLA reporter, FRET fluorescence, antagonist mode;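 active means inhibition above the plate cutoff, the mean inhibition of test wells on that plate plus 3 SD, cut at about 28% in these data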;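 further: cells challenged with S1P at its EC80 of 0.8 µM; blue over green emission ratio from cleaved BLA substrate after 4 h stimulation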
S1P4 agonist = activates the human S1P4 receptor; O95977; S1P4-expressing cell line, agonist reporter assay; activation, % at 4.98 µM; 220,000 compounds, 0.35% hits; in the data active means activation above about 11%
S1P4 ag conf = human S1P4 agonism, confirmation; 740 compounds, 7% hits; S1P4 agonist cell-based reporter assay; AID 1523; activation, % at 4.98 µM; shares compounds with S1P4 agonist; in the data active means activation above about 12%
S1P1 agonist = activates human S1P1, counter-screen for S1P4 agonists; AID 1563; shares compounds with S1P4 agonist; activation, % at 4.98 µM; S1P1 agonist cell-based assay, activation; 740 compounds, 4% hits; in the data active means activation above about 21%
Numbers stand for hits.

CCc1nc(NCCO)c(C#N)c2c1CSC(C)(C)C2 was read as m-calpain inh inactive, PERK inhibitor inactive, S1P4 antag inactive, S1P3 antag inactive and S1P4 agonist inactive.
Cc1cc(Nc2cc(F)ccc2C)n2nc(C)nc2n1 was read as m-calpain inh inactive, PERK inhibitor inactive, S1P4 antag inactive, S1P3 antag inactive, S1P4 agonist 14.1, S1P4 ag conf inactive and S1P1 agonist inactive.
CC(=O)Nc1nc(C(=O)Nc2c(C)n[nH]c2C)cs1 was read as m-calpain inh inactive, PERK inhibitor inactive, S1P4 antag inactive, S1P3 antag inactive, S1P4 agonist 14.1, S1P4 ag conf inactive and S1P1 agonist inactive.
Screening Cn1cccc1/C=C1\CCc2ccccc2C1=O returned m-calpain inh inactive, PERK inhibitor inactive, S1P4 antag inactive, S1P3 antag inactive, S1P4 agonist 38.6, S1P4 ag conf inactive and S1P1 agonist inactive.
`O=C(c1cnc2ccc(Cl)cc2c1Cl)N1CCOCC1` gave m-calpain inh inactive, PERK inhibitor inactive, S1P4 antag inactive, S1P3 antag inactive, S1P4 agonist 26, S1P4 ag conf inactive and S1P1 agonist inactive.
`Cc1ccc(N2CCN(CC(O)COc3ccc([N+](=O)[O-])cc3)CC2)cc1` (stereo not drawn) gave m-calpain inh inactive, PERK inhibitor inactive, S1P4 antag inactive, S1P3 antag inactive and S1P4 agonist inactive.
Screening CCOC(=O)C1C(=O)N(C(=O)c2cncc(Br)c2)CC1c1ccccc1 (stereo not drawn) returned m-calpain inh inactive, PERK inhibitor inactive, S1P4 antag inactive, S1P3 antag inactive, S1P4 agonist 19.8, S1P4 ag conf inactive and S1P1 agonist inactive.
OCCC1CN(Cc2cccnc2)CCN1CCc1ccccc1 (stereo not drawn) was read as m-calpain inh inactive, PERK inhibitor inactive, S1P4 antag inactive, S1P3 antag inactive and S1P4 agonist inactive.
For c1ccc(CC2CCCNC2)cc1 (stereo not drawn) the results were m-calpain inh inactive, PERK inhibitor inactive, S1P4 antag inactive, S1P3 antag inactive, S1P4 agonist 49.4, S1P4 ag conf inactive and S1P1 agonist inactive.
Screening S=C(c1cn(CCOc2cccc3ccccc23)c2ccccc12)N1CCCC1 returned m-calpain inh inactive, PERK inhibitor inactive, S1P4 antag inactive, S1P3 antag inactive, S1P4 agonist 29.2, S1P4 ag conf inactive and S1P1 agonist inactive.
`COc1ccc(-c2cc(C(=O)N/N=C/c3ccc4c(c3)OCO4)c3ccccc3n2)c(OC)c1` gave m-calpain inh inactive, PERK inhibitor inactive, S1P4 antag inactive and S1P4 agonist inactive.
CCOc1ccc(CCNC(=O)COC(=O)c2cccc(OC)c2O)cc1OCC was read as m-calpain inh inactive, PERK inhibitor inactive, S1P4 antag inactive, S1P3 antag inactive, S1P4 agonist 12.8, S1P4 ag conf inactive and S1P1 agonist inactive.
`CC(C)C(=O)NC(=S)Nc1ccccc1C(=O)NC1CCCCC1` gave m-calpain inh inactive, PERK inhibitor inactive, S1P4 antag inactive, S1P3 antag inactive, S1P4 agonist 58, S1P4 ag conf inactive and S1P1 agonist inactive.
CC(C)N=c1scc(-c2ccco2)n1/N=C/c1ccc(O)c(O)c1 was read as m-calpain inh inactive, PERK inhibitor inactive, S1P4 antag inactive, S1P4 agonist 12, S1P4 ag conf 22 and S1P1 agonist 55.
Screening Cc1ccccc1CC1(CO)CCCN(C(=O)c2cc(Cl)ccc2F)C1 (stereo not drawn) returned m-calpain inh inactive, PERK inhibitor inactive, S1P4 antag inactive, S1P3 antag inactive, S1P4 agonist 26.4, S1P4 ag conf inactive and S1P1 agonist inactive.
Cc1ccc(S(=O)(=O)N2CC(=O)Nc3ccccc32)cc1 was read as m-calpain inh inactive, PERK inhibitor inactive, S1P4 antag inactive and S1P4 agonist inactive.
`CC/C(=N\O)c1c(O)c2c(n(-c3ccccc3)c1=O)CCCC2` gave m-calpain inh inactive, PERK inhibitor inactive, S1P4 antag inactive, S1P3 antag inactive, S1P4 agonist 22.5, S1P4 ag conf inactive and S1P1 agonist inactive.
CCOc1ccc(OCCN2CCCCC2)cc1 was read as m-calpain inh inactive, PERK inhibitor inactive, S1P4 antag inactive, S1P3 antag inactive and S1P4 agonist inactive.
For CC(C)[C@H]1C=C(C(=O)O)O[C@@H](OCCCCO)C1 the results were m-calpain inh inactive.
Cc1cc(=O)[nH]c(N/N=C/c2c(O)n(-c3ccccc3)c(=O)c3ccccc23)n1 was read as m-calpain inh inactive, PERK inhibitor inactive, S1P4 antag inactive, S1P3 antag inactive, S1P4 agonist 29.2, S1P4 ag conf inactive and S1P1 agonist inactive.
`CCOC(=O)c1sc(-c2ccccc2)cc1NC(=O)Nc1ccccc1` gave m-calpain inh inactive, PERK inhibitor inactive, S1P4 antag inactive, S1P3 antag inactive, S1P4 agonist 25, S1P4 ag conf inactive and S1P1 agonist inactive.
`CCCCCCCCn1c2c(c(=N)c3ccccc31)CCC2` gave m-calpain inh inactive, PERK inhibitor inactive, S1P4 antag inactive, S1P3 antag inactive and S1P4 agonist inactive.
For O=C(Nc1nc(-c2ccccn2)cs1)C1COc2ccccc2O1 (stereo not drawn) the results were m-calpain inh inactive, PERK inhibitor inactive, S1P4 antag inactive, S1P3 antag inactive, S1P4 agonist 38, S1P4 ag conf inactive and S1P1 agonist inactive.
CCCCCCCCCCC(=O)NNC(=O)c1c(O)c2ccccc2n(CC)c1=O was read as m-calpain inh inactive, PERK inhibitor inactive, S1P4 antag inactive, S1P3 antag inactive and S1P4 agonist inactive.
CC(C)n1cc(CN2CCN(CCc3ccccc3)C(CCO)C2)cn1 (stereo not drawn) was read as m-calpain inh inactive, PERK inhibitor inactive, S1P4 antag inactive, S1P3 antag inactive, S1P4 agonist 13.7, S1P4 ag conf inactive and S1P1 agonist inactive.
`Cn1c(=O)oc2cc(S(=O)(=O)N3CCC(C(=O)NCCc4ccccc4)CC3)ccc21` gave m-calpain inh inactive, PERK inhibitor inactive, S1P4 antag inactive, S1P3 antag inactive, S1P4 agonist 14, S1P4 ag conf inactive and S1P1 agonist inactive.
`COc1ccc(NS(=O)(=O)c2cc(NC(=O)c3cccc(OCc4c(C)noc4C)c3)ccc2OC)cc1` gave m-calpain inh inactive, PERK inhibitor inactive, S1P4 antag inactive, S1P3 antag inactive and S1P4 agonist inactive.
`Cc1cccc(C(=O)NNc2ncnc3c2cnn3C)c1` gave m-calpain inh inactive, PERK inhibitor inactive, S1P4 antag inactive, S1P3 antag inactive, S1P4 agonist 15, S1P4 ag conf inactive and S1P1 agonist inactive.
